From PubChem BioAssay
CYP2C9 inh = human CYP2C9 inhibition; P11712; CYP2C9 Supersomes, luciferin-H conversion, luminescence; inhibition, % at 5 µM; hit rate 20% among 96,000;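 active = blocking of liver enzyme CYP2C9 beyond about 50% at 5 µM, limit read from the data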
Target sequence (P11712 whole entry, looked up): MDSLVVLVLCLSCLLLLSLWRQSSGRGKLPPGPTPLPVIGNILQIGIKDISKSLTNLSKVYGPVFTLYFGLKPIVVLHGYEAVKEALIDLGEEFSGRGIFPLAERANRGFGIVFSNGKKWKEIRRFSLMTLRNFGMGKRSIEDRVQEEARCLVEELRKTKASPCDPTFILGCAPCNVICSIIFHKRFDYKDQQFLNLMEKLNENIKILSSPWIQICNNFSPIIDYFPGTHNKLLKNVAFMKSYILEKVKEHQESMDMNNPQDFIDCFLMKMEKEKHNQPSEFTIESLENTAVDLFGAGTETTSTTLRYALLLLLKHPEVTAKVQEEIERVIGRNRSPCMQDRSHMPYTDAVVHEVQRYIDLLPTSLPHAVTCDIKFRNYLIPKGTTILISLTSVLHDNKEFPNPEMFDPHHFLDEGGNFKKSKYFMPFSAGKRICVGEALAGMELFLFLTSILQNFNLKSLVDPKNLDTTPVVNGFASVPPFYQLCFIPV
CYP2C19 inhib = human CYP2C19 inhibition; P33261; CYP2C19 Supersomes, luciferin-H EGE luminescence, 30 min; inhibition, % at 5 µM; hit rate 21% among 96,000;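 active = CYP2C19 inhibition above a set limit at 5 µM in the primary screen, cut at about 50% in these data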;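 also: plate controls were negative control wells for no effect and 2.5 mM tranylcypromine positive control for full effect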
CYP2C19 act = activators of human cytochrome P450 2C19; 96,000 tested, under 10 active; recombinant CYP2C19, luciferin-H EGE luminescence; hits give high values; 0 = fully inhibited enzyme, 1 = untreated enzyme; P33261; activation factor at 5 µM;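 active = activation factor of at least 2 at 5 µM in the primary screen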;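 also: 0 = wells with 2.5 mM tranylcypromine and 1 = vehicle-only wells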
CYP2C9 act = activators of human CYP2C9 | P11712 | recombinant CYP2C9, luciferin-H conversion, luminescence; hits give high values; factor 1 = untreated enzyme, 0 = blocked | activation factor at 5 µM | hit rate 1.4% among 96,000 | AID 1024;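 active = activation factor of 2 or more for CYP2C9 at a 5 µM dose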;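 also: 0 = sulfaphenazole-blocked wells and 1 = vehicle-only wells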
MRP1 act = activators of MRP-1; H69AR cells + doxorubicin, viability rescue, CellTiter-Glo; viability increase, % at 10 µM; hit rate 0.61% among 140,000;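 active = viability gain under doxorubicin at or above a set limit, the compound median plus 3 SD, cut at about 4.7% in these data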;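 also: MRP-1 overexpressing cells given doxorubicin 25 µM after compound pretreatment; 18-22 h compound pretreatment then 72 h with doxorubicin before readout; 0% = doxorubicin-only wells and 100% = vehicle-treated cells without doxorubicin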
MRP resist rev = compounds reversing MRP-mediated drug resistance | differential viability (reversal), % at 10 µM | H69AR cells + 2 uM doxorubicin, CellTiter-Glo, 72 h | hit rate 0.04% among 85,000;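 active = viability drop by adding the cancer drug above about 55%, with treated viability meeting a 40% cutoff, limit read from the data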;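 also: viability without doxorubicin minus viability with 2 µM doxorubicin for each compound; larger differential means the compound sensitizes cells more to doxorubicin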
* = called active by the depositor. Compounds with a hit are over-represented: about 21% of the library has one in this group of screens.

For Cc1ccc(NC(=O)c2sccc2C)cc1S(=O)(=O)N(C)C the results were MRP1 act -1.0.
`Clc1ccc(Sc2oc(/C=N/n3cnnc3)cc2Br)cc1` gave CYP2C9 inh 5.4, CYP2C19 inhib 90.7*, CYP2C19 act 0.1, CYP2C9 act 0.9, MRP1 act -5.9 and MRP resist rev -26.4.
Screening CC(C)c1cc(=O)oc2c3c4c(cc12)CCCN4CCC3 returned CYP2C9 inh 12.6, CYP2C19 inhib 86.9*, CYP2C19 act 0.1, CYP2C9 act 0.9, MRP1 act -3.0 and MRP resist rev -3.3.
O=C(NCc1ccco1)c1ccc(S(=O)(=O)c2cccc(S(=O)(=O)N3CCOCC3)c2)cc1 was read as CYP2C9 inh 47.4, CYP2C19 inhib 50.6*, CYP2C19 act 0.5, CYP2C9 act 0.5, MRP1 act -1.4 and MRP resist rev -6.0.
`CN(C)CCNc1oc(COc2ccc(Cl)cc2Cl)nc1C#N` gave CYP2C9 inh 9.2, CYP2C19 inhib 7.6, CYP2C19 act 0.9, CYP2C9 act 0.9, MRP1 act -2.2 and MRP resist rev -1.9.
For CCn1c(SCC(=O)OC2CCCCC2)nnc1-c1ccncc1 the results were CYP2C9 inh 41.3, CYP2C19 inhib 88.2*, CYP2C19 act 0.1, CYP2C9 act 0.6, MRP1 act -0.9 and MRP resist rev 9.7.
`O=C(c1cnn2c(C(F)(F)F)cc(-c3ccco3)nc12)N1CCc2ccccc2C1` gave CYP2C9 inh 76.3*, CYP2C19 inhib 59.3*, CYP2C19 act 0.4, CYP2C9 act 0.2, MRP1 act -1.1 and MRP resist rev -1.1.
Screening CCNc1nc(NCC)nc(SCCOC(=O)COc2ccc(Cl)cc2Cl)n1 returned CYP2C9 inh 18.2, CYP2C19 inhib 12.1, CYP2C19 act 0.9, CYP2C9 act 0.8, MRP1 act -1.0 and MRP resist rev 15.6.
Screening CCCCNC(=O)[C@H](CSCc1ccccc1)N1Cc2ccccc2C1=O returned MRP1 act -1.6.
`Cc1ccc(C(=O)CC(=O)c2cccc(F)c2)c(O)c1` gave CYP2C9 inh 71.9*, CYP2C19 inhib 95.1*, CYP2C19 act 0, CYP2C9 act 0.3 and MRP1 act 0.3.
Cc1nnnn1CC(=O)Nc1ccccc1[N+](=O)[O-] was read as MRP1 act -1.9.
Screening O=C(COC(=O)c1cc(S(=O)(=O)N2CCOCC2)cs1)c1ccccc1 returned CYP2C9 inh 21.4, CYP2C19 inhib 8.7, CYP2C19 act 0.9, CYP2C9 act 0.8, MRP1 act 0.6 and MRP resist rev 6.6.
Screening CCCS(=O)(=O)Nc1c(C(=O)OC)[nH]c2ccccc12 returned MRP1 act -1.4.
Screening Cc1cc(C)cc(-c2nnc(SCC(=O)N3CCN(C(=O)c4ccco4)CC3)o2)c1 returned CYP2C9 inh -102.6, CYP2C19 inhib 49.8, CYP2C19 act 0.5, CYP2C9 act 2*, MRP1 act -0.9 and MRP resist rev -2.1.
For O=C(CC1c2ccccc2Oc2ccccc21)Nc1ccccc1C(F)(F)F the results were MRP1 act -1.8.
For C/C(=N\O)C(=O)OC1CC(C)CCC1C(C)C (stereo not drawn) the results were CYP2C9 inh 96.4*, CYP2C19 inhib 95.7*, CYP2C19 act 0, CYP2C9 act 0, MRP1 act -1.3 and MRP resist rev -17.2.
COC(=O)C1=C(N)n2c(s/c(=C\c3cccnc3)c2=O)=C(C(=O)OC)C1c1cccnc1 (stereo not drawn) was read as CYP2C9 inh 49.5, CYP2C19 inhib 69.9*, CYP2C19 act 0.3, CYP2C9 act 0.5, MRP1 act 1.0 and MRP resist rev -2.3.
Screening OC(CNCCc1ccccc1)c1ccccc1 (stereo not drawn) returned CYP2C9 inh -0.5, CYP2C19 inhib 66.9*, CYP2C19 act 0.3, CYP2C9 act 1, MRP1 act -1.9 and MRP resist rev 7.5.
For Cc1ccc(-c2nnn(CC(=O)N(CC(=O)NC(C)C)c3cnc4ccccc4c3)n2)o1 the results were CYP2C9 inh 29.2, CYP2C19 inhib 9.7, CYP2C19 act 0.9, CYP2C9 act 0.7, MRP1 act -3.1 and MRP resist rev 15.5.
`CCc1cc(C=C(Cl)Cl)oc(=O)c1C` gave CYP2C9 inh 24.1, CYP2C19 inhib 83.1*, CYP2C19 act 0.2, CYP2C9 act 0.8, MRP1 act -5.6 and MRP resist rev -18.6.
For COc1ccc(OC)c2sc(NC(=O)c3ccc(S(=O)(=O)N4CCOCC4)cc3)nc12 the results were CYP2C9 inh 16.7, CYP2C19 inhib 6.4, CYP2C19 act 0.9, CYP2C9 act 0.8, MRP1 act 0.7 and MRP resist rev -4.6.
For CCCn1c(=O)c(C(=O)NCc2ccncc2)c(O)c2ccccc21 the results were CYP2C9 inh 80.1*, CYP2C19 inhib 67.7*, CYP2C19 act 0.3, CYP2C9 act 0.2, MRP1 act 0.8 and MRP resist rev -2.4.
Screening O=C(Nc1nc(-c2ccccc2)cs1)NC1CCCCC1 returned CYP2C9 inh -13.8, CYP2C19 inhib -5.4, CYP2C19 act 1.1, CYP2C9 act 1.1 and MRP1 act -2.4.
Screening COc1ccc(NC(NC(=O)c2ccc(OC)cc2)C(Cl)(Cl)Cl)cc1 (stereo not drawn) returned CYP2C9 inh 84.2*, CYP2C19 inhib 66.3*, CYP2C19 act 0.3, CYP2C9 act 0.2 and MRP1 act -1.8.
`CN(C(=O)CSc1nc(-c2ccccc2)cs1)C1CCS(=O)(=O)C1` (stereo not drawn) gave CYP2C9 inh -303.5, CYP2C19 inhib 60.0*, CYP2C19 act 0.4, CYP2C9 act 4*, MRP1 act -1.6 and MRP resist rev 7.8.
For O=C(Cn1cnc2ccccc2c1=O)N1CCN(Cc2ccc3c(c2)OCO3)CC1 the results were CYP2C9 inh 8.1, CYP2C19 inhib -2.8, CYP2C19 act 1, CYP2C9 act 0.9, MRP1 act -0.7 and MRP resist rev 16.8.
OC(C#CCN1CCOCC1)(c1ccccc1)C1CC1 (stereo not drawn) was read as CYP2C9 inh -5.4, CYP2C19 inhib 57.3*, CYP2C19 act 0.4, CYP2C9 act 1.1, MRP1 act -0.7 and MRP resist rev -0.3.
Screening O=C(c1ccccc1)c1cc(F)c(N2CCOCC2)cc1Cl returned CYP2C9 inh -16.8, CYP2C19 inhib 59.3*, CYP2C19 act 0.4, CYP2C9 act 1.2 and MRP1 act -0.5.
Screening CCCNC(=O)NC(=O)CSc1nnc(-c2ccncc2)n1CC returned CYP2C9 inh 27.7, CYP2C19 inhib 94.9*, CYP2C19 act 0.1, CYP2C9 act 0.7, MRP1 act -2.1 and MRP resist rev -17.7.
`Cc1cc(C)n2c(Br)c(CSc3nc4ccccc4s3)nc2n1` gave MRP1 act -1.4.
`Cc1cc(C(=O)Nc2ncn[nH]2)ccc1[N+](=O)[O-]` gave MRP1 act 1.8.
For COc1ccc(Cn2nc(C)n(N(C)c3ncc(C(F)(F)F)cc3Cl)c2=O)cc1 the results were CYP2C9 inh 15.5, CYP2C19 inhib 53.2*, CYP2C19 act 0.5, CYP2C9 act 0.8, MRP1 act 1.0 and MRP resist rev -2.4.
